Assay [1] can be described thus: cAMP Responsive Elements (CRE) small molecule antagonists, cell-based qHTS assay: qHTS cell viability counter screen (AID 2060913). Note: nearly all actives have a fitted effect of over 40% in size. The method in brief:
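Cytotoxicity read in the same wells as the CRE-bla HEK293T antagonist assay: after 3 h compound with 0.25 uM NKH477 final and 2 h beta-lactamase substrate, CellTiter-Glo luminescence measured.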
(In general: In qHTS, concentration-response curves come from the screen itself.)

Assay [2] is described as follows: cAMP Responsive Elements (CRE) small molecule agonists, cell-based qHTS assay: qHTS cell viability counter screen (AID 2060914).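 Note: viability read after 3 h of compound exposure; nearly all actives have a fitted effect of over 50% in size.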 In short, it runs like this:
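Cytotoxicity counter screen multiplexed with the CRE-bla reporter assay in HEK 293T cells: 3 h compound exposure at 37 °C, followed by CellTiter-Glo luminescence measured in the same wells.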

Where “and” joins values, the source holds several entries; their conditions need not be identical. Equal values may be shown once. Records with an inconclusive call do not appear. A number with no mark means an inactive call. Calls of active or inactive are those of the source. Calls come from the whole dose curve; as a rule, active = well fitted cell-killing curve with a large enough effect in the repeat runs; inconclusive = weak or mixed curves, or effect the other way; inactive = flat fitted curve, though single readings scatter.
% is set by controls: 0 for no effect and ±100 for the full control effect; potency is the fitted concentration of half-maximal effect.

Regarding `COC(=O)C1=C(C)NC(C)=C(C(=O)OCC(C)=O)C1c1ccccc1[N+](=O)[O-]` (stereo not drawn), the Potency entry in assay [1] and in assay [2] was “inactive” in each case.
For the compound `CCCCCCCCCCCc1ccccc1`, the Potency result in assay [1] and in assay [2] was “inactive” throughout.
With `CCCN(CCC)CCc1cccc2c1CC(=O)N2`, the Potency result in assay [1] and in assay [2] was “inactive” each time.
On to `C=CCOC(=O)CC(C)C`, for which the Potency entry in assay [1] and in assay [2] was “inactive” each time.
With `CCOC(=O)CC(=O)c1cc(F)c(Cl)nc1Cl`, the Potency entry in assay [1] and in assay [2] was “inactive” each time.
On to `CC(Cl)COP(=O)(OCC(C)Cl)OCC(C)Cl` (stereo not drawn), for which the Potency entry in assay [1] and in assay [2] was “inactive” throughout.
For `CC(C)NNC(=O)c1ccncc1`, the Potency entry in assay [1] and in assay [2] was “inactive” throughout.
With `Brc1ccccc1-c1ccccc1`, the Potency result in assay [1] and in assay [2] was “inactive” in each case.
In the case of `O=C(O)C(O)[C@H](O)[C@@H](O)[C@H](O)[C@H](O)CO` (stereo partly drawn), the Potency entry in assay [1] and in assay [2] was “inactive” in each case.
Regarding `FC(F)(F)c1ccccc1Cl`, the Potency result in assay [1] and in assay [2] was “inactive” each time.
As for `CCCc1ccc(O)c(OC)c1`, the Potency result in assay [1] and in assay [2] was “inactive” each time.
For the compound `COc1ccccc1OCC(O)COC(N)=O` (stereo not drawn), the Potency entry in assay [1] and in assay [2] was “inactive” each time.
Consider `O=c1[nH]c(=O)n([C@H]2C[C@H](O)[C@@H](CO)O2)cc1Br`, for which the Potency entry in assay [1] and in assay [2] was “inactive” each time.
For the compound `O=C1Nc2cc(Cl)ccc2Oc2ccccc21`, the Potency result in assay [1] and in assay [2] was “inactive” throughout.
`Cc1ccc(C)c(O)c1C`: the Potency result in assay [1] and in assay [2] was “inactive” throughout.
Consider `Cc1cnccn1`, for which the Potency entry in assay [1] and in assay [2] was “inactive” each time.
Consider `O=C(Cl)c1ccc(Cl)cc1Cl`, for which the Potency entry in assay [1] and in assay [2] was “inactive” throughout.
Turning to `OCCN1CN(CCO)CN(CCO)C1`, the Potency entry in assay [1] and in assay [2] was “inactive” in each case.
Consider `O=C(O)c1ccc[n+]([O-])c1`, for which the Potency entry in assay [1] and in assay [2] was “inactive” in each case.
Consider `CCCCC/C=C/CC1CC(=O)OC1=O` (stereo not drawn), for which the Potency result in assay [1] and in assay [2] was “inactive” throughout.
Consider `CSc1ccc(C=O)cc1`, for which the Potency entry in assay [1] and in assay [2] was “inactive” each time.
As for `CCCCCCCC(=O)OCCCCCC`, the Potency result in assay [1] and in assay [2] was “inactive” each time.
As for `CCCCCCOc1ccc(N)cc1`, the Potency entry in assay [1] and in assay [2] was “inactive” each time.
Turning to `COC(=O)[C@@H](N)Cc1ccc(O)c(O)c1`, the Potency entry in assay [1] and in assay [2] was “inactive” throughout.
For `CC1CCc2nccnc21` (stereo not drawn), the Potency entry in assay [1] and in assay [2] was “inactive” each time.
On to `COCC(C)N` (stereo not drawn), for which the Potency result in assay [1] and in assay [2] was “inactive” throughout.
Consider `CN1CCC[C@@H]1Cc1c[nH]c2ccc(CCS(=O)(=O)c3ccccc3)cc12`, for which the Potency entry in assay [1] and in assay [2] was “inactive” throughout.
For the compound `CCCCCCCCCCCCSCCOCCO`, the Potency entry in assay [1] and in assay [2] was “inactive” each time.
On to `CCOC(=O)/C=C(C)/C=C/C=C(C)/C=C/c1c(C)cc(OC)c(C)c1C`, for which the Potency entry in assay [1] and in assay [2] was “inactive” each time.
For `NCc1ccccc1Sc1ccccc1CO`, the Potency result in assay [1] and in assay [2] was “inactive” each time.
With `CCC(C(=O)OCCOCCN(CC)CC)c1ccccc1` (stereo not drawn), the Potency entry in assay [1] and in assay [2] was “inactive” in each case.
Regarding `CCC(C(=O)O)c1ccc(N2Cc3ccccc3C2=O)cc1` (stereo not drawn), the Potency entry in assay [1] and in assay [2] was “inactive” in each case.
With `C[C@@H](CN(C)C)CN1c2ccccc2Sc2ccccc21`, the Potency entry in assay [1] and in assay [2] was “inactive” in each case.
Consider `CCCCN(CCCC)CCCOC(=O)c1ccc(N)cc1`, for which the Potency result in assay [1] and in assay [2] was “inactive” each time.
In the case of `Nc1nc(Cl)nc2c1ncn2[C@@H]1O[C@H](CO)[C@@H](O)[C@@H]1F`, the Potency entry in assay [1] and in assay [2] was “inactive” each time.
Consider `Cc1ncsc1CCO`, for which the Potency entry in assay [1] and in assay [2] was “inactive” throughout.
Take `CCc1cccc(CC)c1N`: the Potency result in assay [1] and in assay [2] was “inactive” each time.
Consider `S=c1nccc[nH]1`, for which the Potency result in assay [1] and in assay [2] was “inactive” each time.
As for `COc1cc(C(C)C)c2c(c1)S(=O)(=O)N(COc1cc(=O)n3cccc(OCCN4CCCCC4)c3n1)C2=O`, the viability change, negative = cytotoxic in assay [1] is -2.74% [at 18.9 µM]. For the same compound, the activity change, negative = cytotoxicity in assay [2] was 4.87% [at 18.9 µM].
Consider `CCOC(=O)[C@H](O)[C@@H](O)C(=O)OCC`, for which the Potency entry in assay [1] and in assay [2] was “inactive” each time.
On to `CCCCCCCCCCCCCCCC[N+](C)(C)Cc1ccccc1`, for which the Potency in assay [1] was 63.1 µM (active) and 49.4 µM (active) and 33.5 µM (active); in assay [2] it was 70.8 µM (active) and 44.1 µM (active) and 26.6 µM (active).
For the compound `CCOC(=O)CC`, the Potency entry in assay [1] and in assay [2] was “inactive” each time.
`NC(=O)c1cccnc1`: the Potency result in assay [1] and in assay [2] was “inactive” in each case.
As to `CCOC(=O)[C@@](C)(N)Cc1ccc(O)c(O)c1`, the Potency result in assay [1] and in assay [2] was “inactive” each time.
As for `CCC(C)C(C)=O` (stereo not drawn), the Potency entry in assay [1] and in assay [2] was “inactive” in each case.
In the case of `Cc1cccc(CN2CCN(C(c3ccccc3)c3ccc(Cl)cc3)CC2)c1` (stereo not drawn), the Potency entry in assay [1] and in assay [2] was “inactive” in each case.
Take `CC(C)CC(C)CC(C)CC(C)COC(=O)c1ccccc1C(=O)OCC(C)CC(C)CC(C)CC(C)C` (stereo not drawn): the Potency result in assay [1] and in assay [2] was “inactive” in each case.
For `NC(=O)c1ccc(N)cc1`, the Potency result in assay [1] and in assay [2] was “inactive” in each case.
Take `CCCCCc1ccc(Cl)cc1`: the Potency entry in assay [1] and in assay [2] was “inactive” each time.
Turning to `CCCCCCOC(=O)C(C)CC` (stereo not drawn), the Potency entry in assay [1] and in assay [2] was “inactive” throughout.
Turning to `CCOC(=O)/C=C/C(=O)O`, the Potency result in assay [1] and in assay [2] was “inactive” in each case.
In the case of `CC(C)(Oc1ccc(Cl)cc1)C(=O)OCCCOC(=O)C(C)(C)Oc1ccc(Cl)cc1`, the Potency result in assay [1] and in assay [2] was “inactive” in each case.
For the compound `COc1cc(Nc2c(C#N)cnc3cc(OCCCN4CCN(C)CC4)c(OC)cc23)c(Cl)cc1Cl`, the Potency entry in assay [1] and in assay [2] was “inactive” each time.
With `O=C1OCCO1`, the Potency result in assay [1] and in assay [2] was “inactive” throughout.
For `C=CC(C)(O)CC/C=C(\C)CC` (stereo not drawn), the Potency result in assay [1] and in assay [2] was “inactive” each time.
With `O=C1c2c(O)ccc(O)c2C(=O)c2c(NCCNCCO)ccc(NCCNCCO)c21`, the Potency entry in assay [1] and in assay [2] was “inactive” in each case.
`Cc1ccccc1C(=O)Nc1ccc(C(=O)N2CCCC(O)c3cc(Cl)ccc32)c(C)c1` (stereo not drawn): the Potency entry in assay [1] and in assay [2] was “inactive” throughout.
With `ClC1=C(Cl)C(Cl)(Cl)C(Cl)=C1Cl`, the Potency result in assay [1] and in assay [2] was “inactive” throughout.
Consider `C#CC(O)C(CC)CCCC` (stereo not drawn), for which the Potency entry in assay [1] and in assay [2] was “inactive” in each case.

The record behind these values is PubChem BioAssay (Tox21).
